Results as given in article PMC4336329 (PLoS ONE, 2015).
The campaign covered roughly 310,000 compounds. About 2,200 (0.71%) showed an effect of 50% or more. Effects have a minus sign here. This excerpt belongs to a sample that is enriched for strong results.

Each compound was assayed against human ether-à-go-go-related gene (hERG) potassium channel (human, UniProt Q12809) (assay: primary screen, population patch clamp on CHO cells stably expressing hERG; higher = less effect of the substance).
Chain of human ether-à-go-go-related gene (hERG) potassium channel (Q12809 whole entry, looked up): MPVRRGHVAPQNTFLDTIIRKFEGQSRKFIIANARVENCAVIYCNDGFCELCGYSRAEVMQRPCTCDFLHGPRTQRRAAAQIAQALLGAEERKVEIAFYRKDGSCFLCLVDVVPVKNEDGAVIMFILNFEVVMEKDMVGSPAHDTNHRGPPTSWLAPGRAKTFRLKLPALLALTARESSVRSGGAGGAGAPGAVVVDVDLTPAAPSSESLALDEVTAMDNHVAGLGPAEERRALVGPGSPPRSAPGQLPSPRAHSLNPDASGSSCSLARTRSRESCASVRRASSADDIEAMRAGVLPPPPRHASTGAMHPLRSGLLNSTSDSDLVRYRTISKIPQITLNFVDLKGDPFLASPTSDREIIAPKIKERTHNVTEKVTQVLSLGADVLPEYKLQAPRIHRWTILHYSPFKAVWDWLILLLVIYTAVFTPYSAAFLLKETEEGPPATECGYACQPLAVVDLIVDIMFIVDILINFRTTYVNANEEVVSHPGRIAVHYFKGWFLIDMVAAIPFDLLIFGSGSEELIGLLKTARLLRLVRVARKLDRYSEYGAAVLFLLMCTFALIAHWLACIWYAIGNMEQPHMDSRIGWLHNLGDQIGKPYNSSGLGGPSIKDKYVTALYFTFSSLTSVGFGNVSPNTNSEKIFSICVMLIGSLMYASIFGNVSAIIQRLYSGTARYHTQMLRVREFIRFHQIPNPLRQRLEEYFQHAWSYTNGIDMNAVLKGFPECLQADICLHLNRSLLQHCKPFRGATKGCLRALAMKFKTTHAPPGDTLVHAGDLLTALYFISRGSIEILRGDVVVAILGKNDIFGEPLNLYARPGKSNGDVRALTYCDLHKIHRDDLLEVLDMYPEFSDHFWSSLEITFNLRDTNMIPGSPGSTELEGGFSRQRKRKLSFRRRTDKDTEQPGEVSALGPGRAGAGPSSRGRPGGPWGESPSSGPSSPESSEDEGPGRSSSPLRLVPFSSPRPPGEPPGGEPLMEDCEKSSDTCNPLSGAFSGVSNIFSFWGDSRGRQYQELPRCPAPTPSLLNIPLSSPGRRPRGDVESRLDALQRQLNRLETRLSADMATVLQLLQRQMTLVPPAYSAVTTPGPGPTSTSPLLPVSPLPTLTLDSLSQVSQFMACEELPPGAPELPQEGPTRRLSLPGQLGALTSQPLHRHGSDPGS

Row | SMILES | hERG current change (%, negative = inhibition) at 1uM
1 | C[C@@H](C(=O)NC1CCN(Cc2ccccc2)CC1)N1C(=O)N2CCc3c([nH]c4ccccc34)[C@@]2(C)C1=O | -62.1%
2 | COc1cc(C2C(C(=O)c3cccs3)=C(O)C(=O)N2c2cc(C)on2)ccc1O (stereo not drawn) | 2.84%
3 | Cc1ccc(CN2C(=O)C3CCCN3c3ncccc32)cc1 (stereo not drawn) | 12.7%
4 | CCN1CCN(C(=O)/C=C/c2ccc(F)cc2)CC1 | -13.1%
5 | COC(C(=O)Nc1ccc(S(=O)(=O)Nc2ccc(F)cc2)cc1)c1ccccc1 (stereo not drawn) | 7.53%
6 | COc1ccc(C(=O)N/N=C/c2ccc(OC)c(COc3ccc(F)cc3)c2)cc1 | 1.17%
7 | Cc1nc2ccccc2c(=O)n1NC(=O)/C=C/c1ccccc1Cl | -51.1%
8 | Cc1c(Br)c([N+](=O)[O-])nn1C(C)C(=O)NCc1cccnc1 (stereo not drawn) | -7.67%
9 | Cc1ccc(OCC(O)Cn2c(=N)n(Cc3ccccc3)c3ccccc32)cc1.Cl (stereo not drawn) | -61%
10 | Cc1ccc(S(=O)(=O)N[C@@H](CC(C)C)C(=O)NCc2ccco2)cc1 | 3.58%
11 | Cc1ccc(NC(=O)C2CC(=O)N(CCc3ccccc3)C2)c(C)c1 (stereo not drawn) | 2.1%
12 | O=C(Nc1cccc(Cl)c1N1CCCC1)c1ccc(Br)o1 | -5.81%
13 | CN(CC1CCCN(CCc2ccc(Cl)cc2)C1)C(=O)c1ccoc1 (stereo not drawn) | -85.3%
14 | CCc1nnc(NC(=O)C2COc3ccccc3O2)s1 (stereo not drawn) | 2.41%
15 | O=S(=O)(c1ccccc1)c1nc(-c2ccco2)oc1N1CCCCCC1 | 11.4%
16 | Cc1oc(C(C)(C)C)cc1C(=O)Nc1ccc(N2CCOCC2)cc1 | 4.63%
17 | COc1ccc(-n2cnnc2SCC(=O)Nc2nc(C)c(Cl)cc2Cl)cc1 | -8.71%
18 | NCCCC[C@H]1CN=C(N)N1CCc1cccc2ccccc12 | 9.97%
19 | CN1CCN(Cc2nnc3n2-c2ccc(Cl)cc2C(c2ccccc2)=NC3)CC1.O=CO | -31.9%
20 | Cc1ccccc1CCN1CCCC(CN(C)C(=O)C(=O)c2ccco2)C1 (stereo not drawn) | -17.7%
21 | CCOc1ccc(N2C(=O)CC(n3nc(C)cc3C)C2=O)cc1 (stereo not drawn) | 3.53%

Row | SMILES | hERG current change (%, negative = inhibition) at 1uM
22 | CCc1ccc(-c2cc(C)no2)cc1S(=O)(=O)N1CCN(C(=O)c2ccco2)CC1 | -4.73%
23 | CSc1oc(-c2cccs2)nc1S(=O)(=O)c1ccccc1 | 4.25%
24 | CN1CCN(C(=O)c2cc3sccc3n2CC(=O)c2ccccc2)CC1 | -2.93%
25 | CCn1c(SCC(=O)Nc2ccccc2)nnc1-c1cccs1 | -13.8%
26 | O=C(CN1C(=O)/C(=C/c2ccccc2)SC1=S)Nc1cccnc1 | 9.4%
27 | COc1ccc(NC(=S)N(CCCN2CCCC2)Cc2cccs2)cc1 | -7.06%
28 | Clc1cccc(Cl)c1CN1CCN(c2ccccc2)CC1 | 15.9%
29 | C=CCn1c(SCC(O)Cn2c3ccccc3c3ccccc32)nnc1-c1ccco1 (stereo not drawn) | 13.9%
30 | c1ccc(Nc2nn[nH]n2)cc1 | 10.1%
31 | COc1cccc(N2CCN(CC(=O)Nc3ccc(SC(F)F)cc3)CC2)c1 | -27.7%
32 | COc1c(C)cc(Br)cc1C(=O)Nc1cccc(-c2nc3ncccc3o2)c1 | -7.42%
33 | COc1ccccc1-c1ccc(=O)n(CC(=O)NCc2cccs2)n1 | 15.8%
34 | O=C1CC2(CCN(C(=O)c3cccc([N+](=O)[O-])c3)CC2)Oc2ccccc21 | -66.7%
35 | CNC(=O)CSc1nc2cc(S(=O)(=O)Nc3ccccc3OC)ccc2o1 | 9.52%
36 | Cc1ccc(N2C(=O)CC(N3CCN(c4ccccn4)CC3)C2=O)cc1 (stereo not drawn) | -8.68%
37 | COCCNC(=S)N/N=C/c1ccc([N+](=O)[O-])cc1 | 12%
38 | COc1ccc(C(=O)C2CCCN(Cc3cccn3-c3cccnc3)C2)cc1OC (stereo not drawn) | -34.9%
39 | CC(CN1CCOCC1)OC(=O)C1COc2ccccc2O1.Cl (stereo not drawn) | 7.15%
40 | COc1ccc(-n2c(SCC(=O)NCc3cccs3)nc3[nH]ncc3c2=O)cc1 | -7.44%
41 | CCOC(=O)N1CCC(NCCNC(=O)c2cccs2)CC1 | 5.13%
42 | CC(C)C(c1nnnn1Cc1ccccc1)N(CCCO)Cc1cc2cc3c(cc2[nH]c1=O)OCO3 (stereo not drawn) | 10.4%

Row | SMILES | hERG current change (%, negative = inhibition) at 1uM
43 | CCOC(=O)c1cc2c(=O)n3cccc(C)c3nc2n(Cc2ccco2)c1=NC(=O)c1ccccc1 | 0.671%
44 | Cc1nc2ccccc2nc(C)c1=NOCc1ccc(Cl)cc1Cl | 0.014%
45 | CCOC(=O)CS(=O)(=O)c1ccc(O)cc1 | 26.2%
46 | Cc1ccc(C(=O)Oc2ccc(Cl)c3cccnc23)cc1[N+](=O)[O-] | 15%
47 | O=C(O)c1ccc(C[n+]2c(-c3ccccc3)csc2Nc2ccccc2)cc1.[Br-] | 8.98%
48 | CCC(=O)NC(=S)NNC(=O)c1ccc([N+](=O)[O-])cc1 | 8.99%
49 | CC(C)n1c(/C=C/[C@H](O)C[C@H](O)CC(=O)[O-])c(-c2ccc(F)cc2)c2ccccc21.[Na+] | 11.8%
50 | COc1ccc(-n2c(-c3ccc(Cl)cc3)c[n+]3c2CCc2ccccc2-3)cc1.[Br-] | -70.3%
51 | Fc1ccc(NC(=S)Nc2ccc(F)c(Cl)c2)cc1Cl | 7.52%
52 | Cc1ccc2nc3nc(NCC4CCCO4)c(C(=O)NC4CCCC4)cc3c(=O)n2c1 (stereo not drawn) | -83.8%
53 | COC(=O)c1[nH]c2ccc(C)cc2c1NC(=O)C(C)N1CCN(C2CCCCC2)CC1 (stereo not drawn) | -81%
54 | Cc1cc(C)c2cc(C(=O)N3CCC(N4CCCCC4)CC3)[nH]c2c1 | -58.8%
55 | CCN(CC)CCN(C(=O)c1ccc(C(=O)c2ccccc2)cc1)c1nc2c(OC)cccc2s1.Cl | -33%
56 | COc1ccc(C(=O)c2coc3ccc(O)c(CN4CCCCC4)c23)cc1 | -61.4%
57 | COC(=O)/C=c1/s/c(=C(\C#N)C(=O)NCc2ccco2)n(-c2ccccc2)c1=O | 14.8%
58 | O=C(O)C(O)C(O)C(=O)O.O=C(c1ccc(F)cc1)C1CCN(CCn2c(=O)[nH]c3ccccc3c2=O)CC1 | -9.52%
59 | CCCCN(C)C1=Nc2cccc3cccc1c23 | -54.9%
60 | Cc1ccc(-c2cc(C(=O)Nc3cccnc3)c3ccccc3n2)s1 | 12.1%
61 | COc1ccccc1C(=O)Nc1ccnn1C1CCN(CC2CC=CCC2)CC1 (stereo not drawn) | -69.1%
62 | COc1cc(S(=O)(=O)n2cnc(C)c2)ccc1Cl | 6.58%
63 | CCOC(=O)N1CCN(c2nc(-c3ccc(Cl)cc3)cs2)CC1 | -8.51%
